Consider 40 compounds from ChEMBL document CHEMBL1157539, “Thousands of chemical starting points for antimalarial lead identification” (Nature, 2010).

The Inhibition is the percentage by which the read-out fell short of the control.

The structures appear in SMILES notation.

The test system of one assay is Plasmodium falciparum. The assay can be described thus: GSK_TCMDC: Inhibition of Plasmodium falciparum 3D7 in whole red blood cells, using parasite LDH activity as an index of growth. Test compounds present at 2uM. Type of assay: functional.
As to `O=C(O)C(F)(F)F.O=C1CCCN1CCCNCc1cccc(-c2ccc(-c3nc4cc(C(F)(F)F)ccc4[nH]3)cc2)c1`, the Inhibition worked out at 100%.
`CN1CCc2cc(NS(=O)(=O)c3ccc(-c4ccc(Cl)cc4)cc3)c(OCCCN3CCCCC3)cc2CC1.Cl` displayed an Inhibition of 100%.
The same measure, in the same setting: with `Cc1cc(N(C)CCCN(C)C)nc(Nc2ccc(Cl)cc2)n1` the figure was 100%.

In the next assay the test system is Plasmodium falciparum. The assay can be described thus: GSK_TCMDC: Inhibition of Plasmodium falciparum Dd2 in whole red blood cells, using parasite LDH activity as an index of growth. Test compounds present at 2uM. Type of assay: functional.
As for `Cc1noc(-c2cccs2)c1C(=O)NCCc1cccc(Cl)c1`, the Inhibition amounted to 95%.
Same read-out and setting: with `CC(C)(C)c1ccc(NC(=O)c2cccc(CN3CCCN(Cc4ccsc4)CC3)c2)cc1.O=C(O)C(F)(F)F` the figure was 3%; with `COc1ccc(C2NCCc3c2[nH]c2ccccc32)cc1CN1CCN(c2ccc(F)cc2)CC1.Cl` (stereo not drawn), 56%; with `Cc1ccc(Nc2nc(C)cc(N3CCN(c4ccccc4)CC3)n2)cc1`, 72%.
Still for that read-out and setting: next, `C#CCN(Cc1ccc2[nH]c(N)nc(=O)c2c1)c1ccc(C(=O)N[C@@H](CCC(=O)O)C(=O)O)cc1`: 96%.
As for `Cc1nc(-c2cccc3c(NC(=O)N4CCc5cc6nccc(N7CCN(C)CC7)c6cc54)cccc23)no1.Cl`, the Inhibition came to 97%.
Same read-out and setting: with `CN(CCO)Cc1cccc(-c2ccc(NC(=O)c3cccc(C#N)c3)cc2)c1.O=C(O)C(F)(F)F` the figure was 57%; with `O=c1cc(NCCCNCc2ccccc2-c2ccccc2)[nH]c2ccccc12`, 46%; with `COC(=O)[C@@H](NC(=O)[C@H](Cc1ccc(OC)c(OC)c1)Nc1ccc(C#N)c2ccccc12)c1ccc(O)cc1.O=C(O)C(F)(F)F`, 100%.
For `O=[N+]([O-])c1ccc2nccnc2c1`, the Inhibition is recorded as 0%.
Same read-out and setting: next, `O=C(Nc1ccc(Cl)cc1)NC1CCN(CCCCCNC(=O)C2CC2c2ccc(Cl)c(Cl)c2)CC1` (stereo not drawn): 18%; `CCCCCN1CCC(NS(=O)(=O)c2cccc(C(=O)Nc3ccc(C(F)(F)F)cc3)c2)C1.O=C(O)C(F)(F)F` (stereo not drawn): 5%; `COc1cccc2c(N/N=C/c3ccc([N+](=O)[O-])cc3)ccnc12`: 16%.
In turn, `Cc1cc(N[C@@H](Cc2ccccc2)C(=O)NCCOc2ccccc2)nc(NCc2ccccc2C)n1.O=C(O)C(F)(F)F` displayed an Inhibition of 80%.
The compound `Cc1cccc(NC(=O)c2ccc(C(=O)NC3CCN(CC4CCCCC4)CC3)cc2)c1.O=C(O)C(F)(F)F` came in with an Inhibition of 18%.
Same read-out and setting: next, `NCCNS(=O)(=O)c1ccc(-c2ccnc3[nH]c(-c4ccncc4)cc23)cc1.O=C(O)C(F)(F)F`: 95%; `CCOC(=O)c1nc(-c2cc(Cl)nc(Cl)c2)[nH]c1NC(=S)NCc1ccc(NS(C)(=O)=O)cc1`: 98%; `COc1ccc(Cn2c(Nc3cccc(C(F)(F)F)c3)nc3cc(C(=O)NC(C)C)cnc32)cc1Cl`: 81%.
Same read-out and setting: with `CC(O)CNc1nc2ccccc2n1CC(=O)Nc1cccc(C(=O)Nc2cccc(C(F)(F)F)c2)c1` (stereo not drawn) the figure was 95%.
In the case of `CCC(C)NC(=O)Nc1ccc(-c2cccc(-c3nc4cccc(C)c4[nH]3)c2)cc1` (stereo not drawn), the Inhibition was 83%.
The same measure, in the same setting: with `CCC1(CC)C(=O)N=C(N2CCCCC2)N(C)C1=O` the figure was 66%; with `COc1ccc(C(=O)Nc2cc(Br)c3c(c2)CNCC3)cc1C(F)(F)F.Cl`, 4%.
Same read-out and setting: next, `Cl.O=C(NCCCCN1CCC(O)(c2ccc(Cl)cc2)CC1)c1ccc(Br)cc1`: 48%.
For `Cn1ccnc1CNC(=O)c1ccc(-c2cccc(-c3nc4cc(C(F)(F)F)ccc4[nH]3)c2)cc1`, the Inhibition is 80%.
The compound `O=C(Nc1cccc(F)c1)N1CCC(CN2CCOC(c3ccccc3)(c3ccccc3)C2)CC1` yielded an Inhibition of 97%.
For `CCOc1ccc2c(=NN=Cc3cccc(Cl)c3)cc(C)[nH]c2c1`, the Inhibition came to 34%.
The same measure, in the same setting: with `COc1ccc2c(=NN=Cc3cccc(Cl)c3)cc(C)[nH]c2c1` the figure was 99%.
For the compound `Cl.O=C(Nc1cccc2ccccc12)N1CCc2cc3nccc(N4CCN5CCC[C@H]5C4)c3cc21`, the Inhibition is reported as 86%.
Compound `Nc1c(Cl)cc(C(O)CNCCCCCCOCCC=C2CCOCC2)cc1Cl` (stereo not drawn) returned an Inhibition of 9%.
Same read-out and setting: next, `O=C(NC1CCN(Cc2ccccc2)CC1)c1ccc(-c2nc3cc(Cl)c(F)cc3[nH]2)s1`: 99%.
The compound `O=C(NC1CCN(Cc2ccccc2)CC1)c1cc(C(=O)NC2CCN(Cc3ccccc3)CC2)cc(C(=O)NC2CCN(Cc3ccccc3)CC2)c1` yielded an Inhibition of 100%.
For `Clc1ccc(CNc2ccnc(NCc3ccc4c(c3)OCCCO4)n2)c(Cl)c1`, the Inhibition is given as 20%.
Take `Cc1cc(C2CCN(CCCCNC(=O)c3ccc(-c4ccc(C#N)cc4)cc3)CC2)c(C)cc1OCCO`: the Inhibition stood at 68%.
`O=C(Nc1ccc(Cl)cc1)N[C@H]1CCN(CCCCCNC(=O)C2CC2c2ccc(Cl)c(Cl)c2)C1` (stereo partly drawn) had an Inhibition of 1%.
Regarding `O=C(NCCCN1CCCCC1)c1ccc(Nc2nccc(Nc3ccc(Oc4ccccc4)cc3)n2)cc1`, the Inhibition is 61%.
Same read-out and setting: next, `Oc1cc(Nc2ccnc3cc(-c4cccc(CN5CCCCC5)c4)ccc23)c(F)cc1Cl`: 100%; `CN(C)CCOc1cc(NC(=O)Nc2ccc3c(c2)CCCC3=O)ccc1I`: 31%.
For `O=C(O)C(F)(F)F.O=C1CCCN1CCCNCc1cccc(-c2ccc(-c3nc4cc(C(F)(F)F)ccc4[nH]3)cc2)c1`, the Inhibition was 96%.
Still for that read-out and setting: with `CN1CCc2cc(NS(=O)(=O)c3ccc(-c4ccc(Cl)cc4)cc3)c(OCCCN3CCCCC3)cc2CC1.Cl` the figure was 100%.
For `Cc1cc(N(C)CCCN(C)C)nc(Nc2ccc(Cl)cc2)n1`, the Inhibition was found to be 79%.
